Bioassay records from PubChem.
KB-3-1 tox = kills parental KB-3-1 adenocarcinoma cells. AID 1347075. KB-3-1 viability, CellTiter-Glo ATP luminescence, 72 h. hit rate 1.4% among 400,000. Potency, µM (highest dose often 46.1 µM), usual class: cytotoxic; further: potency means the concentration at half of the fitted maximal effect; on the % scale 0 is the no-effect control and ±100 the full control effect; nearly all actives have a fitted effect of over 60% in size
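KB-3-1 parental drug-naive adenocarcinoma cells in DMEM/10% FBS, incubated 72 h at 37 C with pin-transferred compounds across a concentration series. Viability by CellTiter-Glo luminescence; concentration-response curves fitted after normalization.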
KB-V1 cytotox = kills drug-selected multidrug resistant KB-V1 cells | KB-V1 MDR cells viability, CellTiter-Glo, 72 h | Potency, µM (series often up to 46.1 µM), usual class: cytotoxic | hit rate 3.4% among 400,000; further: potency means the concentration at half of the fitted maximal effect; on the % scale 0 is the no-effect control and ±100 the full control effect; nearly all actives have a fitted effect of over 60% in size
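Luminescent ATP read-out (CellTiter-Glo, 10 min) measures survival of drug-selected KB-V1 MDR cells after 72 h, 37 degrees C compound exposure. Medium: phenol-red-free DMEM, 10% FBS. Values from fitted concentration-response curves.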
KCNH2 WT inh = blocks the wildtype human KCNH2 potassium channel; AID 720551; hit rate 0.37% among 340,000; U2OS, BacMam KCNH2, thallium flux FluxOr; active compounds read low; activity change, % at 1.84 µM; Q12809;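 active means maximum activity change below -70%; inconclusive means maximum activity change between -70% and -50%; inactive means maximum activity change above -50%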; further: on the % scale 0 is the no-effect control and ±100 the full control effect
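U2OS cells were transduced with wild-type KCNH2 virus (2.03 x 10^8 / mL) for 4 h at room temperature, then cultured overnight at 37 C. Thallium flux was read with FluxOr dye. Rate constants were normalized to DMSO controls.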
SW480 rereplic = inducers of DNA re-replication in SW480 colon cancer cells. SW480 DNA re-replication, Hoechst DNA content imaging, 48 h. Potency, µM (series often up to 46.1 µM), for the others: top-dose re-replication activation, hits mostly activators. hit rate 1.8% among 340,000; further: potency means the concentration at half of the fitted maximal effect; % of control where 0% means no effect; nearly all actives have a fitted effect of over 55% in size
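SW480 cells exposed to compounds for 48 hr at 37 C, 5% CO2, then Hoechst-stained 40 min. Nuclear DNA content imaged by fluorescence scanning (405 nm excitation, 500-530 nm emission); re-replication scored as increased high-intensity nuclei.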
KCNH2 3.1 block = inhibitors of human KCNH2 3.1 potassium channel isoform; U2OS KCNH2 3.1, thallium flux FluxOr; active compounds read low; activity change, % (tested at about 1.8 µM); hit rate 0.95% among 340,000;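 active means maximum activity change below -70%; inconclusive means maximum activity change from -70% to -50%; inactive means maximum activity change above -50%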;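 further: thallium influx rate constant from kinetic fluorescence after stimulation buffer; on the % scale 0 is the no-effect control and ±100 the full control effect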
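Channel expression came from 3.1 mutant virus (1.77 x 10^8 /mL) applied to suspended U2OS cells for 4 h. Flux was tracked with FluxOr dye plus Red40 quencher, and kinetic rate constants normalized to controls.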
MCF10A rerep = DNA re-replication induction in MCF 10a cells; MCF 10A DNA re-replication, Hoechst nuclear intensity, 48 h; Potency, µM (top dose mostly 46.1 µM), without a hit: top-dose activity, positive = re-replication, usual class: activators; AID 624296; hit rate 2.9% among 350,000; further: potency means the concentration at half of the fitted maximal effect; % of control where 0% means no effect; nearly all actives have a fitted effect of over 50% in size
* marks the source's active call; other numbers are inactive results; i = inactive; ? = inconclusive; . = no result shown; [ ] = dose if it differs, or a comment. In the library only some 7.6% were active in any assay of this set; here they are far more common. Unless noted, the call rests on the fitted dose curve; in most records, active means well fitted curve in the direction sought with a large enough effect; inconclusive means small, poorly fitted or top-dose-only effect, or another doubt; inactive means no such curve, though single readings can be large; an effect the other way counts as inactive or inconclusive.

SMILES	KB-3-1 tox	KB-V1 cytotox	KCNH2 WT inh	SW480 rereplic	KCNH2 3.1 block	MCF10A rerep
COc1cc(/C=N/N2C(=O)c3ccccc3NC2(C)c2cccc([N+](=O)[O-])c2)cc(Br)c1O (stereo not given)	i	i	-7.9	0.9%	-32.7	0.9%
CS(=O)(=O)c1ccc(C(=O)OCC(=O)Nc2cccnc2Cl)cc1[N+](=O)[O-]	?	i	8.8	?	-0.7	3.66µM*
CSc1cc(-c2ccc(Cl)cc2)n(Cc2ccccc2)c(=O)c1C#N	16.4µM*	i	8.4	-3.2%	18.2	15.3%
CCOC(=O)c1c(NC(=O)COc2ccc(CC)cc2)sc2c1CCCC2	i	i	.	.	.	.
Cc1cc(C)c(C#N)c(SCc2nnc(-c3ccccc3)o2)n1	i	3.66µM*	5.9	8.2µM*	-7.5	2.59µM*
CN1CCN(c2nc(-c3cccc([N+](=O)[O-])c3)nc3ccccc23)CC1	i	i	35.2	23.1µM*	-1.4	23.1µM*
Cc1ccc(C)c(S(=O)(=O)N2CCCC2CNC(=O)C(=O)NCc2ccccc2C)c1 (stereo not given)	i	i	15.9	3.66µM*	3.7	-6.5%
N#Cc1ccc(-c2cccs2)nc1SCc1cccnc1	?	?	-1.8	0.731µM*	0.1	0.411µM*
OC(c1ccccc1)(c1nc(-c2cc3ccccc3o2)cs1)C(F)(F)F (stereo not given)	23.1µM*	?	.	.	.	.
O=C(Nc1ccc(N2CCOCC2)nc1N1CCOCC1)c1cccc(C(F)(F)F)c1	i	i	-6.9	-3.3%	5.6	0.9%
Cc1c(NS(=O)(=O)c2ccc3[nH]c(=O)[nH]c3c2)c(=O)n(-c2ccccc2)n1C	i	?	3.3	3.5%	6.0	-10.1%
CCN=c1scc(-c2ccccc2)n1/N=C/c1ccccn1	8.2µM*	?	2.8	-3.4%	-31.0	20.6µM*
CCCCNC(=S)N(C)/N=C/c1ccc(OCC(=O)Nc2c(C)cc(C)cc2C)c(OC)c1	i	i	2.9	16.4µM*	15.6	18.4µM*
Cc1ccc(C)n1-c1ccc(C(=O)NN)s1	i	i	0.2	-2.5%	-27.2	21.1%
Cc1cc(N/N=C/c2ccc(N(C)C)cc2)nc(NCc2ccccc2)n1	i	i	0.6	20.6µM*	-3.6	8.2µM*
O=C(OCC(=O)N1CCCCCC1)c1cc(S(=O)(=O)N2CCOCC2)ccc1F	i	?	3.2	.	6.8	.
COc1ccc(CN2CCC[C@]3(N[C@H](c4ccc(C)cc4)[C@@H]4C(=O)N(C)C(=O)[C@@H]43)C2=O)cc1	i	i	17.7	.	-8.3	.
CCCCC[C@H](O)/C=C\[C@@H]1[C@H](O)CC(=O)[C@@H]1CCCCCCC(=O)O	.	.	.	-8.9%[20.6 µM]	.	1.9%[20.6 µM]
CNC(=O)c1cc2c(s1)CCCCCC2	i	i	-2.1	-1.4%	2.1	1.0%
Cc1cc(Nc2nc(Cl)c(Cl)cc2Cl)n(-c2ccccc2)n1	11.6µM*	?	0.6	26.4%	-1.2	?
COC(=O)C1=CN(c2ccc(F)cc2)C(N)=C(C#N)C1c1cccc(OC)c1OC (stereo not given)	i	?	.	.	.	.
COc1ccc(OCC(=O)N2CCC(n3nccc3NC(=O)C3CC3)CC2)cc1	i	?	-4.5	-3.2%	10.9	0.0%
CC1CCN(c2nc(/C=C/c3ccccc3)nc3ccccc23)CC1	i	?	8.5	0.9%	-47.7	20.6µM*
O=C1N(Cc2cccc(Cl)c2)C[C@@H]2C[C@@H](c3cccn3-c3nccs3)N3CCC[C@@]123	i	i	13.2	8.2%	-86.0*	?
CCOC(=S)SCc1cn2ccc(C)cc2n1	i	i	15.9	4.1%	2.5	16.4µM*
COc1ccc(CCNCC(O)COc2cccc(Br)c2)cc1 (stereo not given)	i	i	7.3	?	-42.7	?
Cc1cc(=S)[nH]c(=S)[nH]1	i	i	-2.1	-1.7%	7.2	1.3%
